From PubChem BioAssay AID1508601 (ICCB-Longwood Screening Facility, Harvard Medical School, 2020)
Several values for one entry are separate records, joined by “and”; a condition that tells them apart may be missing. Equal entries are not always repeated. Out of some 5,700 compounds screened, about 85 (1%) were called active. No stated cut-off is given here; in the data, active means p53-positive nuclei above about 36% (passing the limit was not always enough); inactive means the rest. Shown is part of a subset that was picked to be rich in actives. A structure can be active in one record and inactive in another.

Key:
[1] = p53 stabilisation in HPV-positive human cells, imaging, p53-positive nuclei imaging, 24 h, 48 h (AID 1508601); conditions: 24/48 h
[2] = target: Cellular tumor antigen p53 (Homo sapiens) (UniProt P04637); test: as above; conditions: 24/48 h, stronger effect = higher value
Chain of Cellular tumor antigen p53 (Homo sapiens) (P04637 whole entry, looked up): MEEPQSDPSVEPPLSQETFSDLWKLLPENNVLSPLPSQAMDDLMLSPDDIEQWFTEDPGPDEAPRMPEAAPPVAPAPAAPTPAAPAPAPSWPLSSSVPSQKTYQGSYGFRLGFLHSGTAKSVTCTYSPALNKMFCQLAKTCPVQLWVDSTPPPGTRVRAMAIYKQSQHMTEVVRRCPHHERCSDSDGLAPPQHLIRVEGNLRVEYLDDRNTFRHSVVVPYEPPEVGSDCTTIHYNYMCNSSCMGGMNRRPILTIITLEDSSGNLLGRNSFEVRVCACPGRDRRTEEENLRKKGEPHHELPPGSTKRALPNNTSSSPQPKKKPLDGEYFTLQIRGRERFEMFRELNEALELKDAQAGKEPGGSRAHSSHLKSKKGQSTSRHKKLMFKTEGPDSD

[3] = measured here: cell number at 24 h, Library stock concentration: 10 mM
[4] = measured here: cell number at 24 h, concentration not given here
[5] = measured here: cell number at 48 h, Library stock concentration: 10 mM
[6] = measured here: cell number at 48 h, concentration not given here
[7] = Library stock concentration: 10 mM
[8] = measured here: p53 positive nuclei at 24 h, Library stock concentration: 10 mM
[9] = measured here: p53 positive nuclei at 24 h, concentration not given here
[10] = measured here: cell number at 24 h, Library stock concentration: 3.33 mM
[11] = measured here: cell number at 48 h, Library stock concentration: 3.33 mM
[12] = Library stock concentration: 3.33 mM
[13] = measured here: p53 positive nuclei at 24 h, Library stock concentration: 3.33 mM

SMILES: CC[n+]1c(-c2ccccc2)c2cc(N)ccc2c2ccc(N)cc21
- nuclei count, normalised ([1]; measured here: cell number at 24 h, Library stock concentration: 500 nM): 102%
- nuclei count, normalised ([1]; measured here: cell number at 24 h, Library stock concentration: 1.5 uM): 108%
- nuclei count, normalised ([1]; measured here: cell number at 24 h, Library stock concentration: 4.6 uM): 106%
- nuclei count, normalised ([1]; measured here: cell number at 24 h, Library stock concentration: 13.7 uM): 111%
- nuclei count, normalised ([1]; measured here: cell number at 24 h, Library stock concentration: 41 uM): 111%
- nuclei count, normalised ([1]; measured here: cell number at 24 h, Library stock concentration: 123 uM): 102%
- nuclei count, normalised ([1]; measured here: cell number at 24 h, Library stock concentration: 370 uM): 117%
- nuclei count, normalised ([1]; measured here: cell number at 24 h, Library stock concentration: 1.111 mM): 107%
- nuclei count, normalised ([1]; measured here: cell number at 24 h, Library stock concentration: 3.333 mM): 105%
- nuclei count, normalised [1, 3]: 83.1%
- nuclei count, normalised [1, 4]: 104%
- nuclei count, normalised ([1]; measured here: cell number at 48 h, Library stock concentration: 500 nM): 104%
- nuclei count, normalised ([1]; measured here: cell number at 48 h, Library stock concentration: 1.5 uM): 109%
- nuclei count, normalised ([1]; measured here: cell number at 48 h, Library stock concentration: 4.6 uM): 106%
- nuclei count, normalised ([1]; measured here: cell number at 48 h, Library stock concentration: 13.7 uM): 109%
- nuclei count, normalised ([1]; measured here: cell number at 48 h, Library stock concentration: 41 uM): 109%
- nuclei count, normalised ([1]; measured here: cell number at 48 h, Library stock concentration: 123 uM): 99.5%
- nuclei count, normalised ([1]; measured here: cell number at 48 h, Library stock concentration: 370 uM): 104%
- nuclei count, normalised ([1]; measured here: cell number at 48 h, Library stock concentration: 1.111 mM): 99.7%
- nuclei count, normalised ([1]; measured here: cell number at 48 h, Library stock concentration: 3.333 mM): 98.5%
- nuclei count, normalised [1, 5]: 75.3%
- nuclei count, normalised [1, 6]: 97.4%
- p53-positive nuclei, normalised ([2]; Library stock concentration: 500 nM): 0.0282% (inactive)
- p53-positive nuclei, normalised ([2]; Library stock concentration: 1.5 uM): 0.101% (inactive)
- p53-positive nuclei, normalised ([2]; Library stock concentration: 4.6 uM): -0.0128% (inactive)
- p53-positive nuclei, normalised ([2]; Library stock concentration: 13.7 uM): -0.0168% (inactive)
- p53-positive nuclei, normalised ([2]; Library stock concentration: 41 uM): 0.329% (inactive)
- p53-positive nuclei, normalised ([2]; Library stock concentration: 123 uM): 3.12% (inactive)
- p53-positive nuclei, normalised ([2]; Library stock concentration: 370 uM): 7.73% (inactive)
- p53-positive nuclei, normalised ([2]; Library stock concentration: 1.111 mM): 12.2% (inactive)
- p53-positive nuclei, normalised ([2]; Library stock concentration: 3.333 mM): 19.5% (inactive)
- p53-positive nuclei, normalised [2, 7]: 103% (active)
- p53-positive nuclei, normalised ([2]; concentration not given here): 34.3% (inactive)
- p53-positive nuclei, normalised ([2]; measured here: p53 positive nuclei at 24 h, Library stock concentration: 500 nM): 0.0668%
- p53-positive nuclei, normalised ([2]; measured here: p53 positive nuclei at 24 h, Library stock concentration: 1.5 uM): 0.166%
- p53-positive nuclei, normalised ([2]; measured here: p53 positive nuclei at 24 h, Library stock concentration: 4.6 uM): -0.00293%
- p53-positive nuclei, normalised ([2]; measured here: p53 positive nuclei at 24 h, Library stock concentration: 13.7 uM): -0.0711%
- p53-positive nuclei, normalised ([2]; measured here: p53 positive nuclei at 24 h, Library stock concentration: 41 uM): 0.21%
- p53-positive nuclei, normalised ([2]; measured here: p53 positive nuclei at 24 h, Library stock concentration: 123 uM): 1.53%
- p53-positive nuclei, normalised ([2]; measured here: p53 positive nuclei at 24 h, Library stock concentration: 370 uM): 4.81%
- p53-positive nuclei, normalised ([2]; measured here: p53 positive nuclei at 24 h, Library stock concentration: 1.111 mM): 11.9%
- p53-positive nuclei, normalised ([2]; measured here: p53 positive nuclei at 24 h, Library stock concentration: 3.333 mM): 38.2%
- p53-positive nuclei, normalised [2, 8]: 127%
- p53-positive nuclei, normalised [2, 9]: 45.3%

SMILES: CCCCC/C=C\C/C=C\C/C=C\C/C=C\CCCC(=O)N[C@H](C)COP(=O)(O)O
- nuclei count, normalised [1, 4]: 107%
- nuclei count, normalised [1, 6]: 103%
- p53-positive nuclei, normalised ([2]; concentration not given here): 0.124% (inactive)
- p53-positive nuclei, normalised [2, 9]: -0.0345%

SMILES: N#CC(OC1OC(COC2OC(CO)C(O)C(O)C2O)C(O)C(O)C1O)c1ccccc1 (centres undefined)
- nuclei count, normalised [1, 10]: 95.4%
- nuclei count, normalised [1, 11]: 89.1%
- p53-positive nuclei, normalised [2, 12]: 0.141% (inactive)
- p53-positive nuclei, normalised [2, 13]: -0.0206%

SMILES: Cc1ccc(-n2nccn2)c(C(=O)N2CCN(c3nc4cc(Cl)ccc4o3)CCC2C)c1 (centres undefined)
- nuclei count, normalised [1, 10]: 71.4%
- nuclei count, normalised [1, 11]: 76.4%
- p53-positive nuclei, normalised [2, 12]: 0.0905% (inactive)
- p53-positive nuclei, normalised [2, 13]: -0.163%

SMILES: c1cc(N2CCNCC2)c2cnccc2c1
- nuclei count, normalised [1, 4]: 95.9%
- nuclei count, normalised [1, 6]: 98.3%
- p53-positive nuclei, normalised ([2]; concentration not given here): -0.118% (inactive)
- p53-positive nuclei, normalised [2, 9]: -0.041%

SMILES: CN(C)C(=S)SSC(=S)N(C)C
- nuclei count, normalised [1, 4]: 35.4%
- nuclei count, normalised [1, 6]: 24.2%
- p53-positive nuclei, normalised ([2]; concentration not given here): 90.3% (active)
- p53-positive nuclei, normalised [2, 9]: 108%

SMILES: Cc1sc2c(c1C)C(c1ccc(Cl)cc1)=NC(CC(N)=O)c1nnc(C)n1-2 (centres undefined)
- nuclei count, normalised ([1]; measured here: cell number at 24 h, Library stock concentration: 46 uM): 103%
- nuclei count, normalised ([1]; measured here: cell number at 24 h, Library stock concentration: 278 uM): 99.7%
- nuclei count, normalised ([1]; measured here: cell number at 24 h, Library stock concentration: 1.67 mM): 85.4%
- nuclei count, normalised [1, 10]: 123%
- nuclei count, normalised [1, 3]: 90.1%
- nuclei count, normalised ([1]; measured here: cell number at 48 h, Library stock concentration: 46 uM): 106%
- nuclei count, normalised ([1]; measured here: cell number at 48 h, Library stock concentration: 278 uM): 102%
- nuclei count, normalised ([1]; measured here: cell number at 48 h, Library stock concentration: 1.67 mM): 87.7%
- nuclei count, normalised [1, 11]: 122%
- nuclei count, normalised [1, 5]: 84.3%
- p53-positive nuclei, normalised ([2]; Library stock concentration: 46 uM): -0.111% (inactive)
- p53-positive nuclei, normalised ([2]; Library stock concentration: 278 uM): 0.158% (inactive)
- p53-positive nuclei, normalised ([2]; Library stock concentration: 1.67 mM): 12.8% (inactive)
- p53-positive nuclei, normalised [2, 12]: 3.31% (inactive)
- p53-positive nuclei, normalised [2, 7]: 25.8% (inactive)
- p53-positive nuclei, normalised ([2]; measured here: p53 positive nuclei at 24 h, Library stock concentration: 46 uM): -0.0163%
- p53-positive nuclei, normalised ([2]; measured here: p53 positive nuclei at 24 h, Library stock concentration: 278 uM): 0.11%
- p53-positive nuclei, normalised ([2]; measured here: p53 positive nuclei at 24 h, Library stock concentration: 1.67 mM): 27%
- p53-positive nuclei, normalised [2, 13]: 12.7%
- p53-positive nuclei, normalised [2, 8]: 46.3%

SMILES: Cc1sc2c(c1C)C(c1ccc(Cl)cc1)=NC(CC(=O)OC(C)(C)C)c1nnc(C)n1-2 (centres undefined)
- nuclei count, normalised ([1]; measured here: cell number at 24 h, Library stock concentration: 80 uM): 101% and 128% and 116%
- nuclei count, normalised ([1]; measured here: cell number at 24 h, Library stock concentration: 400 uM): 109% and 128% and 117%
- nuclei count, normalised ([1]; measured here: cell number at 24 h, Library stock concentration: 2 mM): 107% and 132% and 120%
- nuclei count, normalised [1, 10]: 128%
- nuclei count, normalised [1, 3]: 99.7% and 123% and 119%
- nuclei count, normalised ([1]; measured here: cell number at 48 h, Library stock concentration: 80 uM): 95.3% and 134% and 114%
- nuclei count, normalised ([1]; measured here: cell number at 48 h, Library stock concentration: 400 uM): 97.6% and 128% and 112%
- nuclei count, normalised ([1]; measured here: cell number at 48 h, Library stock concentration: 2 mM): 109% and 132% and 118%
- nuclei count, normalised [1, 11]: 124%
- nuclei count, normalised [1, 5]: 99.9% and 124% and 117%
- p53-positive nuclei, normalised ([2]; Library stock concentration: 80 uM): 0.233% (inactive) and -0.29% (inactive) and -0.79% (inactive)
- p53-positive nuclei, normalised ([2]; Library stock concentration: 400 uM): -0.238% (inactive) and -0.0882% (inactive) and -0.721% (inactive)
- p53-positive nuclei, normalised ([2]; Library stock concentration: 2 mM): 3.93% (inactive) and 0.629% (inactive) and -0.825% (inactive)
- p53-positive nuclei, normalised [2, 12]: 7.2% (inactive)
- p53-positive nuclei, normalised [2, 7]: 26.8% (active) and 8.08% (inactive) and -0.599% (inactive)
- p53-positive nuclei, normalised ([2]; measured here: p53 positive nuclei at 24 h, Library stock concentration: 80 uM): 0.0692% and 0.858% and -0.21%
- p53-positive nuclei, normalised ([2]; measured here: p53 positive nuclei at 24 h, Library stock concentration: 400 uM): 0.159% and 1.07% and -0.0728%
- p53-positive nuclei, normalised ([2]; measured here: p53 positive nuclei at 24 h, Library stock concentration: 2 mM): 12.9% and 4.45% and -0.21%
- p53-positive nuclei, normalised [2, 13]: 15.6%
- p53-positive nuclei, normalised [2, 8]: 54.1% and 21.9% and 0.0629%
